Source: PubChem BioAssay (National Center for Advancing Translational Sciences (NCATS))
Hits are enriched below; roughly 7.6% of the tested compounds scored in any of these assays.
p53 reactivator – restores transcriptional activity of mutant p53; H1299 p53-A138V BP100-luciferase reporter, luminescence, 24 h; Potency, µM (series often up to 92.2 µM), hits mostly activators; 320,000 tested, 0.063% active; AID 504706; note: nearly all actives have a fitted effect of over 45% in size
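H1299 (p53-null), stable ts p53-A138V + BP100-Luc; 1000 cells/well, Opti-MEM/10% FBS; cpd 4 pt, 1:5; 24 h, 37 deg C, 5% CO2; detection reagent 10 min RT; luminescence.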
Gal4-VP16 FLuc – counter-screen for ROR gamma inhibitors: Gal4-VP16 reporter. Potency, µM (highest dose often 53.6 µM), usual class: inhibitors. 310,000 tested, 3.5% active. Drosophila S2 Gal4-VP16 UAS-luciferase, luminescence, 20 h;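 note: Gal4-VP16 expression switched on by copper sulfate through the metallothionein promoter; nearly all actives have a fitted effect of over 50% in size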
BRCA1 expr act – increases BRCA1 expression; MCF7-BRCA1-FFLuc reporter, luminescence, 48 h; response scale: scaled: vehicle 0%, 10 µM genistein 100%; Potency, µM (highest dose often 46.1 µM), most hits filed as activators; 380,000 tested, 1.1% active; AID 624202; note: nearly all actives have a fitted effect of over 80% in size
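Compounds are tested at multiple concentrations on MCF7 BRCA1-luciferase reporter cells seeded at 2000 per well; after 48 h, a single luminescence end-point is taken and curves fitted to the normalized data.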
RORgamma inh – inhibitors of mouse ROR gamma transcriptional activity; P51450; Drosophila S2 Gal4-RORgamma UAS-luciferase reporter, 20 h; Potency, µM (doses to about 53.6 µM), most hits filed as inhibitors; 310,000 tested, 5.4% active; AID 2551; note: nearly all actives have a fitted effect of over 60% in size
Target sequence (P51450 whole entry, looked up, the tested form may be a part): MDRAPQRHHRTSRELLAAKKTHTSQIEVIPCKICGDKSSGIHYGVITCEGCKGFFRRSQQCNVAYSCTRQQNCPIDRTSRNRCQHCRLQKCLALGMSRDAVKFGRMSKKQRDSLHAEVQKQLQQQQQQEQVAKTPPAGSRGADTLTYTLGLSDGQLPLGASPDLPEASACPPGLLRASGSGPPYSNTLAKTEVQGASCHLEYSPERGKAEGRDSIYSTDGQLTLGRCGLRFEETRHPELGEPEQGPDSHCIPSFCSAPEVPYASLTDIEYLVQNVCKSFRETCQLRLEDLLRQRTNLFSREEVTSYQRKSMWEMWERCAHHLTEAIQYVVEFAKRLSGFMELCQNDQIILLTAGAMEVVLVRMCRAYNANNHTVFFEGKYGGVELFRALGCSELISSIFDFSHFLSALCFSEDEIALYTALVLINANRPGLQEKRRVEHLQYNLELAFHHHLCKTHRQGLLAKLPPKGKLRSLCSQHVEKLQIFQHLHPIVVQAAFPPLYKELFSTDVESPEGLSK
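Stable Schneider cell line, Gal4 DNA-binding domain fused to ROR gamma, UAS-luciferase. Cmpd 1 hr RT → CuSO4 700 uM final → 20 hr RT → luciferase reagent 10 min → luminescence.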
ELG1 repair inh – inhibitors of ELG1-dependent DNA repair in HEK293T cells | HEK293T ELG1-luciferase reporter, luminescence, 16 h; DNA damage induced by 5-fluorouridine | Potency, µM (highest dose often 46.1 µM), hits mostly inhibitors | 330,000 tested, 2.3% active; note: nearly all actives have a fitted effect of over 55% in size
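Step one: seed 2,000 cells per well. Step two: pin-transfer compound or DMSO alongside 5-fluorouridine. Step three: incubate 16 hr, 37 °C, 5% CO2. Step four: add ONE-Glo, wait 30 min, read luminescence.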
Giardia killer – Giardia lamblia killing. Giardia lamblia trophozoite viability. activity change, % at 7.66 µM, hits read low. 340,000 tested, 0.15% active. AID 540267; in the data active = activity change below about -80%; inconclusive = between about -30% and that limit;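 note: parasites exposed to compound for two days anaerobically before the ATP read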
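Trophozoites 100 cells/well + cpd; 48 hrs, 37 deg C, anaerobic. ATPLite 1-Step added, 15-30 min RT, luminescence read (ATP-based viability).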
Numbers stand for hits; 0 = inactive; ? = inconclusive; - = not tested or not shown; [ ] = remark or other dose. Unless noted, calls come from the whole dose curve; as a rule, active = well fitted curve in the direction sought with a large enough effect; inconclusive = small, poorly fitted or top-dose-only effect, or another doubt; inactive = no such curve, though single readings can be large; an effect the other way counts as inactive or inconclusive.

SMILES	p53 reactivator	Gal4-VP16 FLuc	BRCA1 expr act	RORgamma inh	ELG1 repair inh	Giardia killer
Nc1cccc(C(=O)OCC(=O)c2ccccc2)c1	?	0	7.94µM	0	?	0
Cn1c(-c2ccc(Cl)nc2)nc2ccccc21	0	0	0	0	?	0
CCOc1cc(/C=C2\COc3ccccc3C2=O)cc(Br)c1OCC(=O)N(C)C	0	20µM	0	?	?	0
COc1ccc([N+](=O)[O-])c(C=CC(=O)c2ccccn2)c1	-	-	0	-	-	-
CN(C)/C=C(\C#N)C(=O)Nc1ccc(F)c(Cl)c1	0	0	7.9µM	0	?	0
COc1ccc(Nc2cc(C(=O)N3CCc4ccccc4C3)c3ccccc3n2)c(OC)c1	0	0	0	?	21µM	0
Cc1ccc(C)c(NC(=O)CCN2C(=O)C3CC=CCC3C2=O)c1 (configuration not stated)	0	-	0	-	0	0
CC(C)NC(=O)NC(=O)COC(=O)c1c2c(nc3ccccc13)CCC2	0	0	0	0	23µM	0
O=C(NCc1nnc(SCC(=O)N2CCc3ccccc32)o1)c1ccco1	0	0	0	0	0	0
CCC(C)Nc1nc(N)c([N+](=O)[O-])c(Nc2cc(OC)ccc2OC)n1 (configuration not stated)	0	0	0	0	23.1µM	0
O=C(COc1ccc(F)cc1Br)NCc1ccccn1	-	?	?	0	-	0
COn1c(=S)[nH]c2ccccc2c1=O	0	0	0	?	0	0
COCC(=O)N1CCCC(C(=O)c2ccc3c4c(cccc24)CC3)C1 (configuration not stated)	0	0	0	0	0	0
C[C@H]1CN([C@@H](C)CO)C(=O)CCCn2cc(nn2)CO[C@@H]1CN(C)S(=O)(=O)c1ccc2c(c1)OCCCO2	-	-	0	-	-	-
Cc1ccsc1C(=O)NCCc1c[nH]c2ccccc12	?	?	12.6µM	0	?	0
O=C(NCc1ccccn1)Nc1ccc(Br)cc1Cl	0	0	11µM	0	?	0
CC(=O)c1ccc(NC(=O)c2ccc(N3CCCC3=O)cc2)cc1	0	-	0	-	?	0
CCCc1nn(-c2ccccc2)c2c1C(c1cccs1)C(C#N)=C(N)O2 (configuration not stated)	0	0	0	13µM	?	0
Nc1nc(-c2ccc(-c3ccccc3)cc2)cs1	0	22µM	?	?	?	0
O=C(NC1CC1)c1ccc(Cl)c(S(=O)(=O)N2CCOCC2)c1	0	0	0	0	0	0
Nc1ccc(N=Nc2ccccc2)c(N)c1	-	0	-	0	-	-
COCCNC(=S)N/N=C/c1ccc(OCc2ccc(C(=O)OC)cc2)c(OC)c1	0	7.1µM	0	2.2µM	0	0
COc1ccc(NS(=O)(=O)c2ccc(NC(C)=O)cc2)nn1	-	-	0	-	-	0
CC(C)C(=O)N(c1cc2sc(=O)oc2c2ccccc12)S(=O)(=O)c1cccs1	0	?	0	22.4µM	0	0
CCc1nc2c(c(=O)[nH]1)C(CC)(CC)Cc1ccccc1-2	-	0	0	?	0	0
SMILES	p53 reactivator	Gal4-VP16 FLuc	BRCA1 expr act	RORgamma inh	ELG1 repair inh	Giardia killer
N#Cc1c(N2CCSCC2)nsc1-c1ccccc1Cl	?	0	11µM	0	0	0
O=C(CCCN1C(=O)/C(=C/c2ccccc2Cl)SC1=S)NCCCN1CCOCC1	0	13µM	0	5µM	0	0
CCOc1cccc(-c2c(C(=O)N/N=C/c3ccc(C)s3)nnn2-c2nonc2N)c1	0	4µM	0	2.5µM	?	0
S=C(NCCc1ccccn1)Nc1ccc(Cl)c(Cl)c1	0	7.1µM	0	5.6µM	0	0
CCOC(=O)NN1C(=O)c2ccccc2NC1c1ccc(OC)c(OC)c1 (configuration not stated)	0	0	0	0	0	0
COc1cccc(OC)c1C(=O)OCC(=O)Nc1ccc(OC(F)(F)F)cc1	0	0	0	0	21µM	0
CS(=O)(=O)N(CC(=O)N1CCN(c2ccccc2F)CC1)C1CCCCC1	0	0	0	0	?	0
CC(=O)C1=C(c2ccccc2)N(C(C)=O)n2c(C)nnc2S1	0	18µM	0	11µM	0	0
O=[N+]([O-])c1ccccc1NCCNc1ncc(C(F)(F)F)cc1Cl	0	0	0	?	?	0
COc1cccc(NC(=S)N2CCN(C/C=C/c3ccccc3)CC2)c1	0	?	0	10µM	?	0
CC(C)CNS(=O)(=O)c1ccc(CCC(=O)N2CCN(Cc3ccccc3)CC2)cc1	0	0	0	0	?	0
CC(C)Oc1ccc(CNC(=S)N/N=C/c2cccnc2)cc1	0	13µM	0	4µM	0	0
COc1ccc(N2C(=O)/C(=C/c3ccc([N+](=O)[O-])cc3)N=C2C)c(OC)c1	0	7.9µM	0	?	?	0
Cc1ccc2nc(NC(=O)c3ccc(S(=O)(=O)N4CCC(C)CC4)cc3)sc2c1	-	-	0	-	-	-
COc1ccc(-c2cc(C(=O)Nc3nc4ccccc4s3)c3ccccc3n2)cc1OC	0	0	0	0	15µM	0
CC(=O)c1ccc(NC(=O)Nc2ccc3c(c2)nc(C)n3C)cc1	0	0	3.5µM	0	?	0
Cc1cccc(C)c1NC(=S)N/N=C/c1ccc(OCCC(C)C)cc1	0	2.8µM	0	1.6µM	?	0
COc1ccc(Cc2nnc(NC(=O)c3c(-c4ccccc4)noc3C)s2)cc1	0	?	0	15.8µM	0	0
CC(=O)c1ccc(NS(=O)(=O)c2ccc(C)cc2)cc1	0	0	0	0	0	0
O=C(/C=C/c1ccco1)Nc1cccc(C(=O)Nc2ccccc2C(=O)O)c1	0	0	0	0	0	0
Cc1noc(C)c1COC(=O)CCCc1nc2ccccc2s1	0	7.9µM	0	?	0	0
O=C(NN=Cc1ccc(N2CCOCC2)s1)c1ccc([N+](=O)[O-])cc1	0	-	0	-	9.2µM	0
C#CCSc1nnc(-c2ccc(O)cc2)o1	0	0	?	0	?	0
Cc1ccc(NCC(=O)N/N=C\c2ccc[nH]2)cc1	0	?	0	6.3µM	0	0
COc1cc(OC)nc(NC(C)=O)n1	0	0	0	0	0	0
